PrPC surface inh: cell surface PrPC inhibition, primary TR-FRET screen | 0.43% of 370,000 active | inhibition, % at 13.8 µM | TR-FRET read-out; in the data active = inhibition above about 24%; note: 0% = median of the test wells and 100% = reference compound wells
GDH-TPI counter-1: inhibits GDH-TPI coupling enzymes, artifact for Mtb FBA screen. GDH-TPI coupled enzyme counterscreen, NADH absorbance. inhibition, % at 4.8 µM. 1.2% of 360,000 active; in the data active = inhibition above about 30%;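 note: 0% = DMSO wells and 100% = wells lacking the enzyme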
Vc quorum ag: quorum light induction in luxS cqsA deficient V. cholerae; activation, % at 18.7 µM; V. cholerae BH1578 lux reporter, luminescence, 6 h; 0.16% of 350,000 active; in the data active = activation mostly above about 9.7%, no sharp cut-off
FBA Mtb inh: Mtb fructose-bisphosphate aldolase inhibition. P9WQA3. purified M. tuberculosis FBA, fluorescence read-out. inhibition, % at 1 µM. 2.3% of 360,000 active. AID 588726;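 note: 0% = vehicle and 100% = reference inhibitor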
Target sequence (P9WQA3 whole entry, looked up): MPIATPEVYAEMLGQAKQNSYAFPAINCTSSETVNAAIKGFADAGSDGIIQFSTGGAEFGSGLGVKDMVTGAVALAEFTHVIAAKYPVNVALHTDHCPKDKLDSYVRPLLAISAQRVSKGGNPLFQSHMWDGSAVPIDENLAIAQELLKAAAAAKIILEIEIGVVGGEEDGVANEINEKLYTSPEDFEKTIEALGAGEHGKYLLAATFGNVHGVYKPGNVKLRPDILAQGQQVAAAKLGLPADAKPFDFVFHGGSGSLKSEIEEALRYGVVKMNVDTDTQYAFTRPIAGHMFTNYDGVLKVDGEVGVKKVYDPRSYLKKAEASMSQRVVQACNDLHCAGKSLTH
3CLpro inhibitor: SARS-CoV 3CLpro protease inhibition | P0C6X7 | recombinant SARS-CoV 3CLpro, quenched FRET peptide cleavage | inhibition, % at 6 µM | 0.14% of 290,000 active; in the data active = inhibition above about 12%
Mtb FBA inh conf: confirmation of M. tuberculosis fructose-bisphosphate aldolase inhibitors; inhibition, % at 1 µM; purified M. tuberculosis FBA, fluorescence read-out; 78% of 5,600 active; shares compounds with FBA Mtb inh;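 note: 0% = vehicle wells and 100% = reference inhibitor wells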
GDH-TPI counter-2: inhibits GDH-TPI coupling enzymes, flagging Mtb FBA hits. shares compounds with FBA Mtb inh. GDH-TPI coupled enzyme counterscreen, fluorescence. inhibition, % at 1 µM. 81% of 5,600 active; in the data active = inhibition above about 10%
An asterisk follows results filed as active; i = inactive; . = not tested or not shown; + = active, no number. Hits are enriched below; roughly 3.9% of the tested compounds scored in any of these assays. Cut-off read from the data, not from the text of the source, unless noted: active = inhibition above about 27%; inactive = the rest.

SMILES | PrPC surface inh | GDH-TPI counter-1 | Vc quorum ag | FBA Mtb inh | 3CLpro inhibitor | Mtb FBA inh conf | GDH-TPI counter-2
O=C(CN1CCCCC1)NC(=O)NCc1ccccc1 | -6 | -19 | 0 | 0 | -5 | . | .
COc1ccc(C=C(C#N)C(=O)c2ccccc2)cc1 | -2 | . | . | . | . | . | .
Cc1oc2cc(O)ccc2c(=O)c1Oc1ccc2ccccc2c1 | 2 | 4 | . | 111* | 1 | 53* | 38*
Cc1cccn2c(=O)c3cc(C(=O)N4CCCCC4)sc3nc12 | -9 | 31* | 0 | 64* | 0 | 122* | 83*
c1ccn2cc(-c3ccc4c(c3)OCCO4)nc2c1 | -6 | 7 | 0 | 80* | -2 | 91* | 90*
NC(=O)c1ccccc1NC(=O)/C=C/C(=O)O | 6 | -1 | -2 | 50* | -1 | 57* | 49*
Nc1nc2n(n1)C(c1cccs1)CC(c1ccccc1)N2 (centres undefined) | -3 | 16 | 0 | 69* | -1 | 101* | 81*
CC1(C(=O)NCc2cccc(Cl)c2)Cc2c(-c3ccc4c(c3)OCO4)ccnc2O1 (centres undefined) | 1 | 10 | i | 30* | . | 19 | 21*
C=CC[C@H](CC(=O)NCCO)C(=O)NCCOC(=O)[C@@H](CC=C)Cc1ccc(F)cc1 | -3 | 7 | i | 1 | . | . | .
CCCCCCCCN1C(=O)[C@H](CC(=O)N2CCOCC2)C[C@@]2(C(=O)OCC)CCCC=C12 | 2 | . | . | . | . | . | .
CCOCCNC(=O)c1ccc2c3c(cccc13)CC2 | -4 | 1 | i | 81* | -2 | 47* | 36*
CC1=C(C(=O)OCCOC(C)C)C(c2cccnc2)C2=C(CCCC2=O)N1 (centres undefined) | 1 | 4 | i | 31* | -1 | + | +
Cc1ccc(F)cc1CNC(=O)C1CCC(=O)N(CCCN2CCCC2=O)C1 (centres undefined) | -5 | -5 | i | 0 | -3 | . | .
Nc1ccc(-c2nnc(-c3ccc(N)cc3)o2)cc1 | 1 | 36* | -1 | 74* | 0 | 92* | 82*
CCn1c(=O)c2cc(C(=O)NCC(OC)OC)sc2c2ccccc21 | -10 | 16 | i | 61* | -4 | + | 179*
CCN1C(=O)[C@H]2[C@@H](c3ccc(-c4ccc(OC)cc4)cc3)N3CCC[C@@]3(C(=O)OC)[C@H]2C1=O | 4 | 4 | -1 | 21 | . | . | .
COc1ccc(CC(NC(C)=O)C(=O)NC2CCN(c3nc(C)cc(C)c3C#N)CC2)cc1OC (centres undefined) | 1 | -1 | i | 31* | 6 | 162* | 121*
Nc1ncnc2nc(-c3ccccc3)[nH]c12 | 0 | 3 | 0 | 69* | . | 4 | -2
Cc1ccc(-n2nc(C)c3c(C)c(CCC(=O)NCCCOC(C)C)c(C)nc32)cc1 | 5 | 10 | 0 | 25 | 3 | . | .
COc1ccc2oc(=O)c(C(=O)NC3CCCCCC3)cc2c1 | 1 | 17 | i | 10 | -2 | . | .
C[C@@H]1CCCCO[C@H](CN(C)Cc2ccc(C(=O)O)cc2)[C@H](C)CN([C@@H](C)CO)C(=O)c2cc(NC(=O)Nc3ccc(C(F)(F)F)cc3)ccc2O1 | 5 | 6 | i | 5 | . | . | .
NC(=O)c1c(Br)n(C2OC(CO)C(O)C2O)c2ncnc(N)c12 (centres undefined) | 0 | -4 | 6 | 0 | . | . | .
COCCCNC(=S)Nc1ccc2nc(N3CCOCC3)cc(C)c2c1 | -2 | 11 | -1 | 20 | -3 | . | .
Cc1ccc(N)c2c1OCCC2=O | -1 | 9 | 0 | 8 | 1 | . | .
Cc1ccc(C)n1-c1nnc(N2CCC(C(=O)NCCCN3CCN(C)CC3)CC2)s1 | -1 | 10 | 0 | 1 | 4 | . | .
SMILES | PrPC surface inh | GDH-TPI counter-1 | Vc quorum ag | FBA Mtb inh | 3CLpro inhibitor | Mtb FBA inh conf | GDH-TPI counter-2
CCOc1c2ccc(C(=O)NCc3cc(C(F)(F)F)cc(C(F)(F)F)c3)cc2nn1C | 22 | 9 | -5 | 57* | 1 | 60* | 44*
COc1ccc(CNC(=O)C23CC4CC(CC(Br)(C4)C2)C3)cc1 | -4 | 5 | i | 54* | 3 | 71* | 40*
Cc1ccc(S(=O)(=O)N2C[C@H]3C(=O)C[C@@H](c4cccs4)N(S(=O)(=O)c4ccc(C)cc4)[C@H]3C[C@H]2c2ccccc2)cc1 | 1 | . | . | 2 | . | . | .
NC(=O)NCCC1=CCCCC1 | -2 | 7 | i | 1 | -3 | . | .
CC(=O)Nc1nn(C)c2nc(C)cc(C)c12 | 5 | -13 | 1 | 39* | -1 | 59* | 50*
Cc1ccc2nc3c(cc(C(=O)NC4CCCC4)c(=N)n3CCCn3ccnc3)c(=O)n2c1 | . | . | . | . | 4 | . | .
COc1ccc(OC)c(/C=C/C(=O)NCCc2nc3ccccc3[nH]2)c1 | 5 | 16 | 0 | 50* | 4 | 83* | 53*
CCOc1ccc(-c2nc(C#N)c(N3CCN(C)CC3)o2)cc1 | -2 | 33* | -7 | 69* | 1 | + | +
Cc1cc(=O)oc2cc(OCC(=O)OCC(=O)Nc3ccccc3F)ccc12 | 4 | 9 | 0 | 54* | -1 | 169* | 147*
O=C(OCC(=O)N1CCN(c2ccccc2)CC1)c1ncc(Cl)c(Cl)c1Cl | -6 | 6 | 2 | 5 | . | . | .
COc1ccccc1C(=O)Nc1ccc2c(C)cc(=O)oc2c1 | -6 | 21 | i | 3 | -2 | . | .
COc1ccc(OC)c2c1C(=O)CC2C (centres undefined) | 4 | 16 | i | 48* | . | 15 | 7
O=c1c(-c2ccc(Br)cc2)coc2c(CN3CCOCC3)c(O)ccc12 | -2 | 0 | i | 19 | 0 | . | .
Cc1c(CCC(=O)NCC(=O)NCC(=O)O)c(=O)oc2cc3oc4c(c3cc12)CCCC4 | 11 | 21 | i | 35* | 2 | -3 | -4
COc1ccc(OC)c(/C=N/NC(=O)CCc2ccc(O)c(O)c2)c1 | 1 | 5 | i | 43* | 1 | 127* | 99*
COc1ccc2cc(C(=O)C3CCCN(Cc4cccc(C)n4)C3)ccc2c1 (centres undefined) | -6 | 3 | i | 29* | -4 | 47* | 40*
Cn1c2ccccc2c2c(C(=O)NCCCN3CCCC3=O)cn(C3CCCCC3)c(=O)c21 | -9 | 12 | i | 35* | 2 | 98* | 85*
Cc1ccc(C2Nc3ccccc3-c3nc4ccccc4n32)o1 (centres undefined) | 3 | 1 | 0 | 82* | -2 | 119* | 95*
Cc1cccc(NC(=O)C2CCCCN2S(=O)(=O)c2ccccc2)c1C (centres undefined) | 3 | 9 | i | 3 | . | . | .
Cc1ccc(-c2csc(N/N=C/c3ccco3)n2)cc1 | 0 | 17 | 0 | -2 | -7 | . | .
CCCn1c(=O)[nH]c(=O)c2c(C(=O)OCC)cc(-c3cccs3)nc21 | -1 | 9 | 0 | 89* | 1 | 100* | 87*
